Hits are enriched below; roughly 7.1% of the tested compounds scored in any of these assays.
Marburg entry: blocks Marburg virus binding or cell entry; Marburg virus pseudotype entry/binding inhibition, cell-based; Potency, µM (doses to about 49.2 µM), for inactives: at the top dose activity change, negative = inhibition, most hits filed as inhibitors; actives 6.5% (n = 18,000)
Lassa entry: blocks Lassa virus binding or cell entry; Lassa virus pseudotyped entry inhibition, cell-based qHTS; Potency, µM (titrated, usually from 49.2 µM), without a hit: at the top dose activity change, negative = inhibition, hits mostly inhibitors; actives 4.1% (n = 18,000)
The depositor's hits bear a star; ? = inconclusive; . = no result shown; ! = not confirmed by another sample; [ ] = another dose, or the depositor's remark. Calls follow the shape of the full dose curve; tested in HEK293 cells. % is scaled to controls: 0 for no effect and ±100 for the full control effect; potency is read from the fitted curve at half-maximal effect.

SMILES	Marburg entry	Lassa entry
O=C(Oc1ccccc1)[C@H]1O[C@H]1c1ccccc1	34.4%[8.59 µM]	.
COc1cc(N2CCN(C(C)C)CC2)ccc1Nc1nc(Nc2ccc(F)cc2C(N)=O)c2cc[nH]c2n1	14.1µM*	?
COC(=O)C1=C(C)N(Cc2ccccc2)C(=O)NC1c1cccc(F)c1 (centres undefined)	3.1%[8.59 µM]	9.2%[8.59 µM]
O=[N+]([O-])c1ccc(F)c([N+](=O)[O-])c1	-3.9%	-15.8%
CCOC(=O)c1c(C)n(C)c2ccc(O)cc12	5.7%	-4.0%
C[C@]12CCC3c4ccc(O)cc4CCC3[C@@H]1CCC2=O (some centres undefined)	15.5%[17.8 µM]	-16.9%[17.8 µM]
O=C1C(=O)c2ncccc2-c2cccnc21	?	2.51µM*
CN(c1nccc(=O)[nH]1)C1CCN(c2nc3ccccc3n2Cc2ccc(F)cc2)CC1	14.7%	-13.3%
CCc1cc(OC)c(C[C@H](C)N)cc1OC	?	-12.9%[107 µM]
CN1CCN(CCCN2c3ccccc3Sc3ccc(C(F)(F)F)cc32)CC1	15.8µM*	22.4µM*
CCC1CN(CCNC(=O)c2cscn2)Cc2cc(OC)ccc2O1 (centres undefined)	-12.5%	-8.4%
CC[C@@H]1CN2CCc3cc(OC)c(OC)cc3[C@@H]2C[C@@H]1C[C@H]1NCCc2cc(OC)c(OC)cc21	?	5.62e-05µM*
CCN(CC)CCNc1ccc(CO)c2sc3ccccc3c(=O)c12	11.2µM*	3.1%[17.8 µM]
CC(=O)N[C@@H](CSC/C=C(\C)CCC=C(C)C)C(=O)O	17.1%	4.2%
COc1cc(NCc2ccc3nc(N)nc(N)c3c2C)cc(OC)c1OC	4.47µM*	?
OCC1OC(n2cnc3c(=S)nc[nH]c32)C(O)C1O (centres undefined)	3.55µM*	?
CC(C)=CCC/C(C)=C/CC/C(C)=C/CCC(=O)OC/C=C(\C)CCC=C(C)C	16.7%	-7.9%
CO[C@H]1C[C@@H]2CC[C@@H](C)[C@@](O)(O2)C(=O)C(=O)N2CCCC[C@H]2C(=O)OC([C@H](C)C[C@@H]2CC[C@@H](O)[C@H](OC)C2)CC(=O)[C@H](C)/C=C(\C)[C@@H](O)[C@@H](OC)C(=O)[C@H](C)C[C@H](C)/C=C/C=C/C=C/1C (some centres undefined)	35.5µM*!	28.2µM*!
C=C1CC/C=C(\C)CC[C@@H]2[C@@H]1CC2(C)C	7.2%	-2.0%
CC1CCC2(OC1)OC1CC3C4CC[C@@H]5CC(O)CC[C@@]5(C)C4CC(=O)[C@]3(C)C1C2C (some centres undefined)	0.9%	6.1%
COCCNc1nc(-c2ccc(N(C)C)cc2)nc2ccccc12	?	4.0%
O=C(CCN1CCN(CCO)CC1)N1c2ccccc2Sc2ccc(C(F)(F)F)cc21	?	-14.7%
COc1cc(/C=C/C(=O)O)ccc1O	7.6%	-11.9%
CCn1nc(C)cc1C(=O)NCC1CCC2(CCN(Cc3ccccc3F)CC2)O1 (centres undefined)	-12.7%	6.0%
CN(C)c1ccnc(-c2ccccc2C(F)(F)F)n1	0.5%	-12.7%
SMILES	Marburg entry	Lassa entry
COc1cccc(/C=C/C(=O)O)c1C(C)C	6.6%	-0.8%
OC1(c2cccnc2)CCN(Cc2ccc3c(c2)CN(Cc2ccc(Cl)cc2)CCO3)CC1	4.2%	6.1%
O=C(Nc1ccc(Cl)cc1)Nc1ccc(Cl)c(Cl)c1	14.1µM*	12.6µM*
CCC1C(=O)NCCN1Cc1ccc2c(c1)CN(Cc1ccc(OC)cc1OC)CCO2 (centres undefined)	-26.0%	-2.3%
C=CC[C@@](C(C)=O)(C(=O)OC)[C@@H](NC(=O)OC(C)(C)C)c1ccccc1	30.5%[8.59 µM]	11.6%[8.59 µM]
C=CC(=O)Nc1cc2c(Nc3ccc(F)c(Cl)c3)ncnc2cc1OCCCN1CCOCC1	7.08µM*	?
C[C@H]1CC[C@@H]2[C@@H](C)[C@H]3[C@H](C[C@H]4[C@@H]5CC=C6CC(O[C@@H]7O[C@H](CO)[C@H](O)[C@H](O[C@@H]8O[C@H](CO)[C@@H](O)[C@H](O)[C@H]8O)[C@H]7O[C@H]7O[C@@H](C)[C@H](O)[C@@H](O)[C@H]7O)CC[C@]6(C)[C@H]5CC[C@]34C)N2C1 (some centres undefined)	15.8µM*	31.6µM*
FC(F)(F)c1cc(NC(=S)Nc2ccc3ccccc3c2)cc(C(F)(F)F)c1	6.5%	0.1%
C/C(=C(\CCOC(=O)c1ccccc1)SS/C(CCOC(=O)c1ccccc1)=C(/C)N(C=O)Cc1cnc(C)nc1N)N(C=O)Cc1cnc(C)nc1N	-14.5%	-21.5%
CCC(=O)O[C@H]1CC[C@H]2[C@@H]3CCc4cc(O)ccc4[C@H]3CC[C@]12C	-29.9%	?
COC/C=C/C1=CC2=CC(=O)C(C)(OC(=O)c3cnc4ccccc4n3)C(=O)C2=CO1 (centres undefined)	14.5%	5.62µM*
CC1(C)C[C@@H]2C(=O)CCC3O[C@@]3(C)CCC21 (some centres undefined)	-8.4%	-0.4%
COCC(=O)Nc1cc(C(=O)N2CCCC(C(N)=O)C2)cc2nc(-c3ccccc3)n(C)c12 (centres undefined)	-18.2%	-2.7%
CCOC(=O)C(SP(=S)(OC)OC)c1ccccc1 (centres undefined)	18.8%	-11.2%
C[C@]12[C@H](O)CC3C(CC[C@@H]4C[C@@H](O)CC[C@]34C)[C@@]1(O)CC[C@@H]2C1=CC(=O)OC1 (some centres undefined)	?	1.12µM*
CNc1nc(-c2ccc(N(C)C)cc2)nc2ccccc12	17.8µM*	-6.8%
CC1(C)C(=O)C2C[C@]3(O)C4=CC(=O)OC(c5ccoc5)[C@]4(C)CCC3[C@](C)(C2=O)C1CC(=O)O (some centres undefined)	9.6%	-7.2%
COc1cc(CC(C)N)c(OC)cc1Br (centres undefined)	17.8µM*	?
Cc1nnc2n1-c1sc(CCc3ccc(CC(C)C)cc3)cc1C(c1ccccc1Cl)=NC2C (centres undefined)	14.1µM*	7.94µM*
COc1ccc(-c2nn3ncccc3c2-c2ccnc(Nc3ccc4c(c3)OCCO4)n2)cc1	7.05µM*	?
CC=CCCN1C=C(C(=O)OCC)C(c2ccccc2)NC1=O (centres undefined)	41.2%[8.59 µM]	-1.9%[8.59 µM]
CCOC(=O)[C@H](CCc1ccccc1)N[C@H]1CCc2ccccc2N(CC(=O)O)C1=O	14.1µM*!	4.3%
CCCNC(=O)OC[C@H]1O[C@H](CCON=C2C[C@@H](O)[C@@H](O)[C@@H]3[C@H]4C(=O)N(CC)C(=O)[C@@H]4CC[C@H]23)C=C[C@H]1Oc1ccc(OC)cc1	0.3%[8.59 µM]	-3.0%[8.59 µM]
CCN1CCCC1CNC(=O)c1cnn(-c2nccc(-c3ccccc3F)n2)c1C (centres undefined)	-14.4%	6.4%
O=c1cc(-c2cccc(F)c2)[nH]c2cc(Cl)ccc12	?	-22.6%
SMILES	Marburg entry	Lassa entry
Cc1cc(OCCOCC[N+](C)(C)Cc2ccccc2)ccc1C(C)(C)CC(C)(C)C	22.4µM*	25.1µM*
CCOc1ccc2nc3cc(N)ccc3c(N)c2c1	1.8%	21.7%
COC(=O)CC1[C@@]2(C)C[C@]34OC5(C)OC6(C7CC(=O)OC(c8ccoc8)[C@]7(C)CCC6(O5)[C@]13C)C(OC(C)=O)[C@]4(OC(C)=O)C2OC(C)=O (some centres undefined)	3.0%	-4.0%
CC(=O)NNC(=O)N1Cc2ccccc2Oc2ccc(Cl)cc21	4.9%	-11.1%
CC(=O)OC[C@]12C[C@H](OC(=O)CC(C)C)C(C)=C[C@H]1O[C@H]1[C@H](O)[C@@H](OC(C)=O)[C@@]2(C)[C@]12CO2	8.91µM*	0.178µM*
Cc1cc(=O)cc2oc3cc(N)c(-c4c(C)cc(O)cc4O)c(C)c3nc1-2	-21.3%	-0.7%
CCN(CC)CCCCNc1ncc2cc(-c3cc(OC)cc(OC)c3)c(NC(=O)NC(C)(C)C)nc2n1	1.12µM*	12.6µM*
CC(C)(CO)[C@H](O)C(=O)NCCCO	2.9%[17.8 µM]	0.1%[17.8 µM]
CC(C(=O)OC1CC2CCC(C1)N2C)c1ccc(Br)cc1 (centres undefined)	28.2µM*	-10.6%
CC1=CC2CC(CCO)OP(=O)(OC1)O2 (centres undefined)	-2.3%	-19.3%
CN1C[C@H](C(=O)N[C@]2(C)O[C@@]3(O)[C@H]4CCCN4C(=O)[C@H](Cc4ccccc4)N3C2=O)C[C@H]2c3cccc4[nH]cc(c34)C[C@@H]21	31.2%	2.9%
Oc1c(Cl)cc(Cl)c2cccnc12	12.6µM*	?
O=C(O)C1NCCN(C(=O)c2ccc3c(ccc4ccccc43)c2)C1C(=O)O (centres undefined)	8.8%	3.4%
C#CCN1C(=O)C2(CC(C)=C[C@@H](C)O2)c2c(Br)cccc21 (some centres undefined)	45.8%[8.59 µM]	34.1%[8.59 µM]
